This note sets out measurements from ChEMBL document CHEMBL3988442, “University of Dundee, Small-Polar-MMV Screening Library” (2021).

Molecules are shown by their SMILES. Hit rate of the full screen: of about 69,000 compounds, about 1,000 (1.4%) showed an effect of 50% or more. The full list was thinned out, with strong results kept by preference.

This test deals with Leishmania donovani. The test can be described thus: Leishmania intramacrophage assay. The test is classed as functional, organism-based. The arrangement: scale not given: in the data most compounds retested in dose-response had high values.

Consider `CCc1cc(N2CCC(NCCc3ccc(C)o3)CC2)nc(C)n1`, for which the “Percent Effect” value (30.3 µM, […]) is 9.521%.
With `COc1cc(CN[C@@H]2COC[C@H]2Cc2cc(C)no2)cc(OC)c1.O=C(O)CC(O)(CC(=O)O)C(=O)O`, the “Percent Effect” value (30.3 µM, […]) stood at 4.158%.
The same measure, in the same setting: next, `Fc1cccc(Nc2nc(N3CCCC3)nc3c2CNCC3)c1`: 99.78%; `COc1ccc(N(c2ccccc2)c2ccc(C(=O)O)s2)cc1`: 6.692%.
In the case of `Cc1cc(=O)[nH]c(-n2nc(C)c(CCC(=O)NCC(C)C)c2C)n1`, the “Percent Effect” value (30.3 µM, […]) is listed as 15.57%.
Take `Cc1ncc(C)c(N2CCCC(CO)(Cc3cccc(Cl)c3)C2)n1` (configuration not stated): under “30 µM, 30.03 µM”, the “Percent Effect” value stood at 20.29%.
Consider `C/N=C1\c2cc3cc(OC)ccc3n2CCN1Cc1ccccc1.O=C(O)C(F)(F)F`, for which the “Percent Effect” value (30.3 µM, […]) is given as 57.81%.
The same measure, in the same setting: the figure for `CCOc1ccc(C(=O)CCC(=O)N(C)Cc2noc(C)n2)cc1C` is 4.933%.
The same measure, in the same setting: the figure for `c1nc(CCNc2nc(C3CC3)nc3c2CCNCC3)c[nH]1` is 9.64%.
As for `CNc1nc(C(=O)N2C[C@H]3CC[C@@H]2CN(S(C)(=O)=O)C3)cs1`, the “Percent Effect” value (30.3 µM, […]) worked out at 50.94%.
Still for that read-out and setting: the figure for `Cc1ccc(C(=O)N2CCC3(CCC(=O)N(CC(N)=O)C3)CC2)cc1` is -8.473%.
On the same count and under the same terms, next, `CCC(CNC(=O)c1nc(=O)[nH][nH]1)Oc1cccc(C(F)(F)F)c1` (configuration not stated): 11.69%; `CC[C@@H]1N(Cc2ccoc2)CCC[C@]12CCC(=O)N2CCOC.O=C(O)C(F)(F)F`: -8.415%.
As to `CCN(c1ccc(C(=O)NCCCN2CCOCC2)cc1)S(=O)(=O)CC`, the “Percent Effect” value (30 µM, 30.03 µM) is reported as 0.6611%.
Consider `CCCN(CCOC)C(=O)c1cc(Cn2c(C)nc3ccccc32)[nH]n1`, for which, where the note is “30.3 µM, […]”, the “Percent Effect” value was 37.64%.
On the same count and under the same terms, the figure for `OC(CNc1nc(C2CCCC2)nc2c1CCNCC2)C(F)(F)F` (configuration not stated) is 100.7%.
Same read-out and setting: next, `Cc1csc2c(N3CCC(NCCc4ccnn4C)CC3)ncnc12`: 17.37%; `O=C(c1ccc(F)c(F)c1)N1CCC[C@]2(C[C@@H](OCC3CC3)CO2)C1`: 53.63%; `O=C([C@@H]1CCCO1)N1CCOCC2(CCN(Cc3cccnc3)C2)C1` (some centres not stated): 28.44%.
The same measure, in the same setting: next, `COCCN(CC1CC1)c1nc(CCN)nc2ccccc12`: 14.22%; `CC(C)c1noc(C2CCN(S(=O)(=O)c3cccs3)CC2)n1`: -2.602%; `O=C(O)C(F)(F)F.O=C(c1cocn1)N1C[C@H]2CCC[C@@]2(COc2ccccn2)C1`: 20.04%.
As to `CC(c1ccco1)N(C(=O)Cn1nc2n(c1=O)CCCCC2)C1CC1` (configuration not stated), the “Percent Effect” value (30.3 µM, […]) came to -5.38%.
The same measure, in the same setting: the figure for `O=C(Nc1cc(C(F)(F)F)c[nH]c1=O)C1CCNCC1` is 29.22%.
The same measure, in the same setting: next, `CCOCCNc1nc(-c2ccncc2)nc2c1CCNCC2`: -3.835%; `CC1CCN(C(=O)C(C)N2CCc3[nH]nc(C(F)(F)F)c3C2)CC1` (configuration not stated): 13.32%.
As for `CNC(=O)N1CC[C@@H]2CN(Cc3cccc(OC)c3)S(=O)(=O)[C@@H]2CC1`, the “Percent Effect” value (30.3 µM, […]) was 61.69%.
